About 83,000 compounds went through this panel and 20% of them were active in at least one assay; those are over-represented in the sample as a whole.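 Compound tested at a single concentration for 48 hours in 96-well plates; a percent growth value below 10 was scored as active.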 Values without a mark were called inactive. Calls of active or inactive are those of the source.
Columns and labels:
Experiment in all cases: NCI-60 one-dose screen, 48 h (100 = growth as untreated, 0 = no growth, -100 = all killed)
Conditions in all cases: 10 µM unless noted
[1] = tested on: DU-145 prostate
[2] = tested on: K-562 leukemia
[3] = tested on: MALME-3M melanoma
[4] = tested on: RXF 393 renal
[5] = tested on: SF-268 CNS
[6] = tested on: SF-295 CNS
[7] = tested on: SF-539 CNS
[8] = tested on: UACC-257 melanoma
[9] = tested on: HCT-15 colon
[10] = tested on: HT29 colon
[11] = tested on: SNB-75 CNS
[12] = tested on: SNB-19 CNS
[13] = tested on: U251 CNS
[14] = tested on: PC-3 prostate
[15] = tested on: SK-MEL-5 melanoma
[16] = tested on: UACC-62 melanoma
[17] = tested on: LOX IMVI melanoma
[18] = tested on: SK-MEL-28 melanoma
[19] = tested on: M14 melanoma
[20] = tested on: MDA-MB-231 breast

Row | Structure (SMILES) | growth [1] | growth [2] | growth [3] | growth [4] | growth [5] | growth [6] | growth [7] | growth [8] | growth [9] | growth [10] | growth [11] | growth [12] | growth [13] | growth [14] | growth [15] | growth [16] | growth [17] | growth [18] | growth [19] | growth [20]
1 | COC(=O)CCC/C=C\C[C@H]1C=CC(=O)/C1=C/C[C@@H](O)CCc1cccc(C(F)(F)F)c1 | 2.5% (active) | 1.71% (active) | 58.4% | -73.5% (active) | -2.42% (active) | -21.1% (active) | -14.1% (active) | -6.49% (active) | -5.76% (active) | -30.6% (active) | 97.9% | 4.49% (active) | -84.3% (active) | -39% (active) | -83.3% (active) | -60% (active) | -64.2% (active) | -45.9% (active) |  | 
2 | COc1ccc(-c2csc(NC(=O)N3CCN(c4cc5c(cc4F)c(=O)c(C(=O)O)cn5C4CC4)CC3)n2)cc1 | 10.6% | 11.7% | -11.4% (active) | 34.4% | 20% | -4.61% (active) | 20.6% | -17.6% (active) | 14.6% | 2.34% (active) | -2.38% (active) | 20.8% | 6.54% (active) | -0.577% (active) | -39.9% (active) | -14.2% (active) | -76.4% (active) | 33.7% | 9.8% (active) | 
3 | COC(=O)[C@H](C)NC(=O)NC(=O)NC(=O)CI | 84.5% | 7.73% (active) | -53.9% (active) | 59.1% | 82.6% | 91.9% | 94.6% | 104% | 51.4% | 67.2% | 112% | 108% | 96.9% | 86.7% | 99.5% | 41.2% | -66.2% (active) | 48% | 58.5% | 
4 | O=C1/C(=C/c2ccc(F)cc2)Sc2c(Br)cccc21 | 99.7% | 80% | 99.9% | 85.8% | 79% | 87.3% | 75.5% | 85.9% | 75.8% | 100% | 87.7% | 95.6% | 70.4% | 70.4% | 88.1% | 55.7% | 82% | 110% |  | 
5 | COc1cccc(Cc2cc(-c3ccccc3)nn(CC(=O)c3ccccc3)c2=O)c1 | 63.3% | 22.5% | 97.1% | 60.1% | 54% | 68.1% | 49.9% | 95% | 20.2% | 36.6% | 50.9% | 58% | 37.1% | 41.4% | 39.4% | 45.9% | 11.8% | 73.2% | 60.3% | 
6 | Clc1ccc2c(c1)N(CCCN1CCCC1)c1ccccc1S2 | 59.1% | 0.508% (active) | 7.63% (active) | 23.6% | 30% | 54.6% | 15.3% | 85.8% | 17.6% | 21% | 75.4% | 58.1% | 36.9% | 18.6% | -86.5% (active) | -36.5% (active) | -52.5% (active) | 42.3% | -47% (active) | 
7 | N#CC1=C(N)Oc2c(sc3c(Br)cccc23)C1c1ccc([N+](=O)[O-])cc1 (configuration not stated) | 8.77% (active) | 7.66% (active) | 93.2% | 17.6% | 13.5% | -5.7% (active) | -18% (active) | 87.1% | 7.43% (active) | 2.5% (active) | 25.8% | 30.8% | 14.6% | 13.6% | 0.865% (active) | 15.2% | -11.3% (active) | 61.4% |  | 
8 | O=C(O)CCC/C=C\C[C@H]1C=CC(=O)/C1=C/C[C@@H](O)CCc1cccc(C(F)(F)F)c1 | 13.6% | 3.71% (active) | 79.1% | -65.7% (active) | 3.06% (active) | -40.4% (active) | -1.94% (active) | -5.2% (active) | -55.8% (active) | -8.89% (active) | 72.8% | 7.63% (active) | -71.1% (active) | -19.3% (active) | -85.9% (active) | -62.2% (active) | -60.9% (active) | -43.6% (active) | -16.2% (active) | 
9 | CCC(C)(c1cc(C(C)(C)C)c(O)c(C(C)(C)C)c1)c1cc(C(C)(C)C)c(O)c(C(C)(C)C)c1 | 101% | 91.4% | 94% | 104% | 95.4% | 96.6% | 105% | 94.8% | 105% | 96.3% | 83.4% | 104% | 98.6% | 101% | 100% | 91.8% | 103% | 106% | 98.5% | 
10 | CCCCC[C@H](O)C/C=C1/C(=O)C=C[C@@H]1C/C=C\CCCC(=O)OC | 53.2% | 5.84% (active) | 107% | 70.8% | 34.9% | 82.2% | 91.3% | 74.5% | 20.8% | 3.13% (active) | 96.5% | 60.4% | 45.5% | 26.5% | 38% | 13.6% | -43.2% (active) | 28.3% | 13.6% | 
11 | CC1Cc2c(ncn3c(-c4ccc(F)cc4)nnc23)N(C)c2ccccc21 (configuration not stated) | 63.8% | 70.4% | 37.4% | 66.4% | 56.6% | 74.1% | 74.9% | 69.7% | 72% | 18.3% | -7.85% (active) | 48.5% | 39.3% | 63% | 96.7% | 73.5% | 12.6% | 85.4% | 59.4% | 
12 | CCN(CC)CCCNc1nc2ccccc2c2c(=O)c3cc(Cl)ccc3sc12 | 54.4% | -44.2% (active) | 84.6% | 76% | 55.6% | 104% | 58.3% | 102% | 36.2% | 11.7% | 68.3% | 79.6% | 41.5% | 54.7% | 92.7% | 73.8% | -81.2% (active) | 84.3% |  | -9.32% (active)
13 | CCCCC[C@H](O)C/C=C1/C(=O)C=C[C@@H]1C/C=C\CCCC(=O)O | 67.8% | 30.1% | 116% | 87.9% | 67% | 93.7% | 92.8% | 85.8% | 69.5% | 59.8% | 79.1% | 83.4% | 43.8% | 78.4% | 82.8% | 60.9% | 6.2% (active) | 66.4% | 70.1% | 
14 | COc1cccc(/C=C2\C=C(c3ccccc3)N(Cc3ccccc3)C2=O)c1 | 93.9% | 36.1% | 98.2% | 39.8% | 56.2% | 44.6% | 53.3% | 83.3% | 38% | 82.2% | 51.4% | 79.6% | 56.4% | 33.9% | 34.8% | 38% | 49.2% | 79.9% | 5.88% (active) | 
15 | CSc1ccc2c(c1)c(CCN)c(C)n2Cc1ccc(Cl)c(Cl)c1 | -89.4% (active) | -66.1% (active) | -75.4% (active) | -82.5% (active) | -71.1% (active) | -90.9% (active) | -82.8% (active) | -73.3% (active) | -91.3% (active) | -82.9% (active) | -84.3% (active) | -75% (active) | -87.3% (active) | -90% (active) | -95.1% (active) | -89.6% (active) | -89.7% (active) | -65.6% (active) | -85% (active) | 
